Data published in PubChem BioAssay (EPA / NIEHS).
Inconclusive results are not listed. Activity calls are given as the source filed them. The calls were made as follows, unless noted: active = hit-call score of the fitted dose curve at least 0.9, where 1 is the maximum; inactive = score below 0.9.

How the values were obtained:
[1] = read-out: Interleukin-8 (IL8), CXCL8 (gene 3576); assay: BSK_LPS_IL8: BioMAP Diversity Plus: LPS Assay for Interleukin-8 (IL8) Biomarker Activity (AID 2283078); details: primary human HUVEC with PBMC; actives raise or lower the signal
Summary of the method: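 Human umbilical vein endothelial cells co-cultured with PBMC were stimulated with LPS; IL-8 levels were measured by ELISA 24 h after chemical dosing. Activity was fitted bidirectionally against DMSO as negative control and baseline.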

[2] = BSK_LPS_SRB: Viability Assessment in the BioMAP Diversity Plus: LPS Assay (AID 2283079); details: primary human HUVEC with PBMC;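 also: total protein by sulforhodamine B absorbance as a cytotoxicity measure; measured one day after compound addition; fitted in both directions against DMSO so loss or gain of signal counts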
Summary of the method: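 Human umbilical vein endothelial cells co-cultured with PBMC (LPS system) were dosed for 24 h. Total protein was stained with 0.1% sulforhodamine B after 10% TCA fixation, read at 560 nm, and fitted bidirectionally against DMSO baseline.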

[3] = read-out: Monocyte Chemoattractant Protein-1 (MCP1), CCL2 (gene 6347); assay: BSK_LPS_MCP1: BioMAP Diversity Plus: LPS Assay for Monocyte Chemoattractant Protein-1 (MCP1) Biomarker Activity (AID 2283081); details: primary human HUVEC with PBMC; actives raise or lower the signal
Summary of the method: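 HUVEC plus PBMC co-culture (human primary cells, LPS system) exposed to test chemical for 24 h; MCP-1 measured by ELISA. Bidirectional curve fitting against DMSO baseline; parallel SRB total-protein staining flags overt cytotoxicity.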

[4] = read-out: Macrophage colony-stimulating factor (MCSF), CSF1 (gene 1435); assay: BSK_LPS_MCSF: BioMAP Diversity Plus: LPS Assay for Macrophage colony-stimulating factor (MCSF) Biomarker Activity (AID 2283083); details: primary human HUVEC with PBMC; actives raise or lower the signal
Summary of the method: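 Human umbilical vein endothelial cells co-cultured with peripheral blood mononuclear cells were exposed to compound for 24 h. M-CSF levels were measured by ELISA, and bidirectional curve fitting used DMSO as the negative control and baseline.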

[5] = read-out: Tissue Factor, F3 (gene 2152); assay: BSK_LPS_TissueFactor: BioMAP Diversity Plus: LPS Assay for Tissue Factor Biomarker Activity (AID 2283084); details: primary human HUVEC with PBMC; actives raise or lower the signal
Summary of the method: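 Human umbilical vein endothelial cells co-cultured with peripheral blood mononuclear cells were dosed and stimulated with LPS. Cell-surface CD142 was quantified by ELISA at 24 h. Activity was fitted bidirectionally against DMSO baseline.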

[6] = read-out: Tumor necrosis factor (Homo sapiens) (UniProt P01375); assay: BSK_LPS_TNFa: BioMAP Diversity Plus: LPS Assay for Tumour Necrosis Factor alpha (TNFa) Biomarker Activity (AID 2283085); details: primary human HUVEC with PBMC; actives raise or lower the signal
Summary of the method: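 Read-out is ELISA of TNFa in primary human endothelial cell–PBMC co-cultures at 24 h after compound. Activity in either direction was fitted against DMSO.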

[7] = read-out: Vascular cell adhesion molecule 1 (VCAM1), VCAM1 (gene 7412); assay: BSK_LPS_VCAM1: BioMAP Diversity Plus: LPS Assay for Vascular cell adhesion molecule 1 (VCAM1) Biomarker Activity (AID 2283086); details: primary human HUVEC with PBMC; actives raise or lower the signal
Summary of the method: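 HUVEC + PBMC co-culture, LPS system; compound 24 h; VCAM-1 by ELISA; bidirectional fit vs DMSO control; parallel SRB (0.1%, TCA-fixed, 560 nm) for cytotoxicity.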

CD38, CD38 (gene 952) = assay: BSK_SAg_CD38: BioMAP Diversity Plus: SAg Assay for CD38 Biomarker Activity (AID 2283087); details: primary human HUVEC with PBMC; actives raise or lower the signal
Summary of the method: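 Human HUVEC plus PBMC co-culture stimulated with superantigen; CD38 measured by ELISA 24 h after chemical dosing. Fluorescence read-out, bidirectional fit against DMSO; cytotoxicity tracked in parallel by SRB and Alamar Blue.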

CD40, CD40 (gene 958) = assay: BSK_SAg_CD40: BioMAP Diversity Plus: SAg Assay for CD40 Biomarker Activity (AID 2283088); details: primary human HUVEC with PBMC; actives raise or lower the signal
Summary of the method: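 Human umbilical vein endothelial cells co-cultured with PBMC; CD40 levels measured by ELISA with fluorescence read-out 24 h after chemical dosing. Gain or loss of signal fitted bidirectionally against DMSO baseline.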

[8] = read-out: Monocyte Chemoattractant Protein-1 (MCP1), CCL2 (gene 6347); assay: BSK_SAg_MCP1: BioMAP Diversity Plus: SAg Assay for Monocyte Chemoattractant Protein-1 (MCP1) Biomarker Activity (AID 2283090); details: primary human HUVEC with PBMC; actives raise or lower the signal
Summary of the method: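 MCP-1 levels in the endothelial–PBMC SAg co-culture were quantified by ELISA at 24 h post-dosing; both increases and decreases versus DMSO scored. Cytotoxicity monitored by SRB total protein in parallel cultures.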

[9] = read-out: E-selectin (Homo sapiens) (UniProt P16581); assay: BSK_SAg_Eselectin: BioMAP Diversity Plus: SAg Assay for Eselectin Biomarker Activity (AID 2283091); details: primary human HUVEC with PBMC; actives raise or lower the signal
Summary of the method: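 HUVEC co-cultured with PBMC, compound dosed then read at 24 h; E-selectin measured by ELISA. Activity fitted bidirectionally against DMSO as negative control and baseline.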

[10] = read-out: Monokine induced gamma interferon (MIG), CXCL9 (gene 4283); assay: BSK_SAg_MIG: BioMAP Diversity Plus: SAg Assay for Monokine induced gamma interferon (MIG) Biomarker Activity (AID 2283092); details: primary human HUVEC with PBMC; actives raise or lower the signal
Summary of the method: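 Values reflect bidirectional fitting of ELISA-measured MIG against DMSO vehicle, taken 24 h after dosing of a co-culture of human umbilical vein endothelial cells and peripheral blood mononuclear cells.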

[11] = BSK_SAg_PBMCCytotoxicity: PBMC Cytotoxicity Assessment in the BioMAP Diversity Plus: SAg Assay (AID 2283093); details: primary human HUVEC with PBMC;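 also: PBMC viability measured as Alamar Blue reduction fluorescence at 546/580 nm; fitted both ways against DMSO so a hit may be loss or gain of signal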
Summary of the method: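 HUVEC/PBMC co-culture; PBMC exposed to chemical 1 h before SEB and TSST-1 activation (20 ng/mL each), incubated 90 h, then Alamar Blue 6 h, fluorescence 546/580 nm. Bidirectional fit versus DMSO baseline.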

[12] = read-out: Interleukin-8 (IL8), CXCL8 (gene 3576); assay: BSK_SAg_IL8: BioMAP Diversity Plus: SAg Assay for Interleukin-8 (IL8) Biomarker Activity (AID 2283094); details: primary human HUVEC with PBMC; actives raise or lower the signal
Summary of the method: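 ELISA read-out of IL-8 in a primary human vascular co-culture (umbilical vein endothelium plus PBMC), taken 24 h after compound addition. Values derive from bidirectional fits against DMSO negative controls.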

[13] = BSK_SAg_Proliferation: Cell Proliferation Assessment in the BioMAP Diversity Plus: SAg Assay (AID 2283095); details: primary human HUVEC with PBMC;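 also: relative cell number as total protein by SRB absorbance in sub-confluent culture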
Summary of the method: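 Cells (endothelium plus PBMC, human primary) were dosed with chemical, cultured 96 h, fixed in 10% TCA and stained with 0.1% SRB. Absorbance at 560 nm gave relative protein, fitted bidirectionally relative to DMSO.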

[14] = BSK_SAg_SRB: Viability Assessment in the BioMAP Diversity Plus: SAg Assay (AID 2283096); details: primary human HUVEC with PBMC;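 also: cells read one day after compound addition; hits may be either gain or loss of signal compared with DMSO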
Summary of the method: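 Human umbilical vein endothelial cells co-cultured with PBMC, read 24 h after compound dosing. Total protein measured by sulforhodamine B staining (0.1% SRB after 10% TCA fixation, absorbance 560 nm); bidirectional fit versus DMSO baseline.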

[15] = TOX21_p53_BLA_p2_viability: Viability Assessment in the Tox21 HCT-116 p53 Agonism Beta-lactamase Assay, Phase 2 (AID 2283591; active = hit-call score of the fitted dose curve at least 0.9, where 1 is the maximum;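 also: compound exposure lasted 16 h at 37 °C; actives lower the ATP signal meaning cytotoxicity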)
Summary of the method: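 HCT116 p53-bla cells, 4000/well, dosed after 5 h plating (217-fold dilution of DMSO stocks) and incubated 16 h at 37C. Viability taken as cellular ATP by CellTiter-Glo luminescence after 30 min RT; signal loss marks cytotoxicity.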

[16] = target: Cellular tumor antigen p53 (Homo sapiens) (UniProt P04637); assay: TOX21_p53_BLA_p2_ratio: Tox21 HCT-116 p53 Agonism Beta-lactamase Assay, Ratio, Phase 2 (AID 2283592; active = hit-call score of the fitted dose curve at least 0.9, where 1 is the maximum)
Sequence of Cellular tumor antigen p53 (Homo sapiens) (P04637 whole entry, looked up): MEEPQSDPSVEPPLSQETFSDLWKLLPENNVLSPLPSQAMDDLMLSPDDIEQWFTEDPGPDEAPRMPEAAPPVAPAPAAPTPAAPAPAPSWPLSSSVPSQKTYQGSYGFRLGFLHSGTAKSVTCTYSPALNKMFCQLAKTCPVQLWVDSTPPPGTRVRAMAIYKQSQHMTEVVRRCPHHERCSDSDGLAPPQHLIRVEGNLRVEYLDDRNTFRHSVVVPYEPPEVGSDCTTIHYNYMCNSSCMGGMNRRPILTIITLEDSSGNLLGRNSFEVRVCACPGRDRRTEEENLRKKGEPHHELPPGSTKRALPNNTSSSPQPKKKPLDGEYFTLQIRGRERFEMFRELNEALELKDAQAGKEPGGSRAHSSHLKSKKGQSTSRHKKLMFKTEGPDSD
Summary of the method: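 HCT116 cells carrying a p53-responsive beta-lactamase reporter were plated, incubated 5 h at 37C, then dosed with compounds in DMSO (217-fold dilution) for 16 h. CCF4-AM substrate was added for 2 h at room temperature; the 460/530 nm emission ratio gave gain-of-signal activity relative to DMSO.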

[17] = TOX21_p53_BLA_p3_viability: Viability Assessment in the Tox21 HCT-116 p53 Agonism Beta-lactamase Assay, Phase 3 (AID 2283593; active = hit-call score of the fitted dose curve at least 0.9, where 1 is the maximum;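 also: cells exposed to compound for 16 h before reading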)
Summary of the method: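 HCT116 cells, 4000/well, dosed 5 h after plating by pin transfer (217-fold dilution from DMSO stock) and incubated 16 h at 37C, 5% CO2. Viability read as ATP luminescence with CellTiter-Glo after 30 min at room temperature.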

[18] = target: Cellular tumor antigen p53 (Homo sapiens) (UniProt P04637); assay: TOX21_p53_BLA_p3_ratio: Tox21 HCT-116 p53 Agonism Beta-lactamase Assay, Ratio, Phase 3 (AID 2283596; active = hit-call score of the fitted dose curve at least 0.9, where 1 is the maximum)
Summary of the method: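 HCT116 p53-bla cells (4000/well) given compound in DMSO (217-fold dilution) after 5 h, incubated 16 h at 37C. CCF4-AM substrate 2 h at room temperature; 460/530 nm emission ratio, gain fitted against DMSO.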

[19] = TOX21_p53_BLA_p4_viability: Viability Assessment in the Tox21 HCT-116 p53 Agonism Beta-lactamase Assay, Phase 4 (AID 2283597; active = hit-call score of the fitted dose curve at least 0.9, where 1 is the maximum;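 also: hits lower the luminescence signal meaning cytotoxicity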)
Summary of the method: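 HCT116 p53-bla cells (4000/well) rested 5 h at 37C, then received compounds in DMSO (217-fold dilution) for 16 h at 37C, 5% CO2. CellTiter-Glo was added after the CCF4-AM read, and luminescence was read after 30 min at room temperature.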

[20] = target: Cellular tumor antigen p53 (Homo sapiens) (UniProt P04637); assay: TOX21_p53_BLA_p5_ratio: Tox21 HCT-116 p53 Agonism Beta-lactamase Assay, Ratio, Phase 5 (AID 2283599; active = hit-call score of the fitted dose curve at least 0.9, where 1 is the maximum)
Summary of the method: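 HCT-116 p53-bla cells (4000/well) plated 5 h, dosed with compound (217-fold DMSO dilution) for 16 h at 37 C; CCF4-AM substrate 2 h at room temperature. Activity is the 460/530 nm emission ratio (405 nm excitation), fitted in gain-of-signal direction versus DMSO.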

[21] = TOX21_p53_BLA_p5_viability: Viability Assessment in the Tox21 HCT-116 p53 Agonism Beta-lactamase Assay, Phase 5 (AID 2283600; active = hit-call score of the fitted dose curve at least 0.9, where 1 is the maximum)
Summary of the method: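 Cells were plated at 4000/well, rested 5 h at 37C, then given compounds in DMSO (217-fold dilution) for 16 h at 37C, 5% CO2. Following the CCF4-AM beta-lactamase read, CellTiter-Glo was added and luminescence was read after 30 min at room temperature.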

[22] = target: Cellular tumor antigen p53 (Homo sapiens) (UniProt P04637); assay: TOX21_p53_BLA_p4_ratio: Tox21 HCT-116 p53 Agonism Beta-lactamase Assay, Ratio, Phase 4 (AID 2283601; active = hit-call score of the fitted dose curve at least 0.9, where 1 is the maximum)
Summary of the method: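 HCT-116 p53 beta-lactamase reporter cells (4000/well) preincubated 5 h, then compound (217-fold dilution of DMSO stock) for 16 h at 37C. CCF4-AM substrate added 2 h at room temperature; 460/530 nm emission ratio fitted upward versus DMSO.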

[23] = CCTE_Shafer_MEA_acute_firing_rate_mean: CCTE's Neural Acute Assay for Mean Firing Rate, Shafer Lab (AID 2284009);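 also: analyzed for loss of signal so actives lower firing rate relative to DMSO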
Summary of the method: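 Rat primary cortical neurons on 48-well MEA plates, dosed at 0.03-40 uM on DIV 13 or 15; 40 min spontaneous activity recorded at 37 C before and after compound. Spike rate per electrode averaged per well, expressed as percent change from baseline.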

[24] = CCTE_Shafer_MEA_acute_burst_number: CCTE's Neural Acute Assay for Single-Electrode Bursts, Shafer Lab (AID 2284013)
Summary of the method: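 Primary rat cortical neurons on 16-electrode MEA wells, treated on DIV 13 or 15 with compound at 0.03-40 uM. Single-electrode burst count from 40-min recordings at 37 C before and after exposure; percent change from baseline per well, DMSO negative control.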

[25] = CCTE_Shafer_MEA_acute_burst_duration_mean: CCTE's Neural Acute Assay for Mean Burst Duration, Shafer Lab (AID 2284014);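 also: hits are decreases in mean burst duration relative to DMSO controls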
Summary of the method: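 Rat primary cortical neurons on 48-well MEA, treated at DIV 13 or 15 with 0.03-40 uM in at least 3 wells. Value is percent change in mean burst duration, comparing 40 min recordings at 37 C before and during exposure.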

[26] = CCTE_Shafer_MEA_acute_per_burst_spike_number_mean: CCTE's Neural Acute Assay for Average Number of Spikes Per Burst, Shafer Lab (AID 2284015);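 also: hits are decreases in mean spikes per burst versus baseline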
Summary of the method: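 We recorded spontaneous network firing of rat cortical neurons for 40 min before and 40 min during exposure to compound at 0.03-40 uM, at 37 C. Spikes were detected adaptively at 8x rms noise, and the change in average spikes per burst was fitted against DMSO.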

Measured: AC50

Sequence of Tumor necrosis factor (Homo sapiens) (P01375 whole entry, looked up): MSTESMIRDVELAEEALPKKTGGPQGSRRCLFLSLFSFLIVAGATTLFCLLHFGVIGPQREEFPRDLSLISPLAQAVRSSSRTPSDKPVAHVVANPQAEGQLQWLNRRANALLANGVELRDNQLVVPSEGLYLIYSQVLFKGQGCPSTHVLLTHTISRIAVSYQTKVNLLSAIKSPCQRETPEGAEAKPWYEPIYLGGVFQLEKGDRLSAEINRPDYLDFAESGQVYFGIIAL
Sequence of E-selectin (Homo sapiens) (P16581 whole entry, looked up): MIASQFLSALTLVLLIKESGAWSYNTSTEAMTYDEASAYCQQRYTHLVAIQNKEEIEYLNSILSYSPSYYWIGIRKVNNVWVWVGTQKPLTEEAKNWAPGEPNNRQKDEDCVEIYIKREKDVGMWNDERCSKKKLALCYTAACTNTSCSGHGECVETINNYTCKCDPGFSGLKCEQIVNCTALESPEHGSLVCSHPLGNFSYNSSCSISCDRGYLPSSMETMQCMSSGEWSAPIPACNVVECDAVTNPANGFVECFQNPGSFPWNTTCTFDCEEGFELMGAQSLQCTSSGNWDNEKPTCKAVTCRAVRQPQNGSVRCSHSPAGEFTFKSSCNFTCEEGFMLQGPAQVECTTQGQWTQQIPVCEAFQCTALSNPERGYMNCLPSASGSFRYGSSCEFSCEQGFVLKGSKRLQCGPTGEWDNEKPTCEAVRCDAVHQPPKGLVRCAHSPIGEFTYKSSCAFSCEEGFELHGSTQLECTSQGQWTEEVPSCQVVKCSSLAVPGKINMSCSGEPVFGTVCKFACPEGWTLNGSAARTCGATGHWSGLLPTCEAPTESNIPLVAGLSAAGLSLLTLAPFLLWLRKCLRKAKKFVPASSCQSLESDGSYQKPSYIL

CCCC[N+](CCCC)(CCCC)CCCC
active: [23] 0.00301 µM | [24] 0.00152 µM | [25] 9.59 µM | [26] 5.44 µM
inactive: all other assays above
